Assay results as given in paper PMC8222333, “AsCas12a ultra nuclease facilitates the rapid generation of therapeutic cell medicines”.

B1: CGCG (dsDNA)
DNA 1: GCTATCTAGTGCTCAGTACGCACTGCGCGAGGAAACTTCTGGCAGGACCAGGTCATGAGATCGGAAGAGCACACGTCTGAACTCCAGTCA
DNA 2: TGACTGGAGTTCAGACGTGTGCTCTTCCGATCTCATGACCTGGTCCTGCCAGAAGTTTCCTCGCGCAGTGCGTACTGAGCACTAGATAGC
RNA: AAUUUCUACUCUUGUAGAUAGGAAACUUCUGGCAGGACC
B2: CTGC (dsDNA)
DNA 1: GCTATCTAGTGCTCAGTACGCACTGCTGCAGGAAACTTCTGGCAGGACCAGGTCATGAGATCGGAAGAGCACACGTCTGAACTCCAGTCA
DNA 2: TGACTGGAGTTCAGACGTGTGCTCTTCCGATCTCATGACCTGGTCCTGCCAGAAGTTTCCTGCAGCAGTGCGTACTGAGCACTAGATAGC
RNA: AAUUUCUACUCUUGUAGAUAGGAAACUUCUGGCAGGACC
B3: CGGT (dsDNA)
DNA 1: GCTATCTAGTGCTCAGTACGCACTGCGGTAGGAAACTTCTGGCAGGACCAGGTCATGAGATCGGAAGAGCACACGTCTGAACTCCAGTCA
DNA 2: TGACTGGAGTTCAGACGTGTGCTCTTCCGATCTCATGACCTGGTCCTGCCAGAAGTTTCCTACCGCAGTGCGTACTGAGCACTAGATAGC
RNA: AAUUUCUACUCUUGUAGAUAGGAAACUUCUGGCAGGACC
B4: CTCG (dsDNA)
DNA 1: GCTATCTAGTGCTCAGTACGCACTGCTCGAGGAAACTTCTGGCAGGACCAGGTCATGAGATCGGAAGAGCACACGTCTGAACTCCAGTCA
DNA 2: TGACTGGAGTTCAGACGTGTGCTCTTCCGATCTCATGACCTGGTCCTGCCAGAAGTTTCCTCGAGCAGTGCGTACTGAGCACTAGATAGC
RNA: AAUUUCUACUCUUGUAGAUAGGAAACUUCUGGCAGGACC
B5: CGCT (dsDNA)
DNA 1: GCTATCTAGTGCTCAGTACGCACTGCGCTAGGAAACTTCTGGCAGGACCAGGTCATGAGATCGGAAGAGCACACGTCTGAACTCCAGTCA
DNA 2: TGACTGGAGTTCAGACGTGTGCTCTTCCGATCTCATGACCTGGTCCTGCCAGAAGTTTCCTAGCGCAGTGCGTACTGAGCACTAGATAGC
RNA: AAUUUCUACUCUUGUAGAUAGGAAACUUCUGGCAGGACC
B6: CGGC (dsDNA)
DNA 1: GCTATCTAGTGCTCAGTACGCACTGCGGCAGGAAACTTCTGGCAGGACCAGGTCATGAGATCGGAAGAGCACACGTCTGAACTCCAGTCA
DNA 2: TGACTGGAGTTCAGACGTGTGCTCTTCCGATCTCATGACCTGGTCCTGCCAGAAGTTTCCTGCCGCAGTGCGTACTGAGCACTAGATAGC
RNA: AAUUUCUACUCUUGUAGAUAGGAAACUUCUGGCAGGACC
B7: CTGG (dsDNA)
DNA 1: GCTATCTAGTGCTCAGTACGCACTGCTGGAGGAAACTTCTGGCAGGACCAGGTCATGAGATCGGAAGAGCACACGTCTGAACTCCAGTCA
DNA 2: TGACTGGAGTTCAGACGTGTGCTCTTCCGATCTCATGACCTGGTCCTGCCAGAAGTTTCCTCCAGCAGTGCGTACTGAGCACTAGATAGC
RNA: AAUUUCUACUCUUGUAGAUAGGAAACUUCUGGCAGGACC
B8: CTAC (dsDNA)
DNA 1: GCTATCTAGTGCTCAGTACGCACTGCTACAGGAAACTTCTGGCAGGACCAGGTCATGAGATCGGAAGAGCACACGTCTGAACTCCAGTCA
DNA 2: TGACTGGAGTTCAGACGTGTGCTCTTCCGATCTCATGACCTGGTCCTGCCAGAAGTTTCCTGTAGCAGTGCGTACTGAGCACTAGATAGC
RNA: AAUUUCUACUCUUGUAGAUAGGAAACUUCUGGCAGGACC
B9: CGGA (dsDNA)
DNA 1: GCTATCTAGTGCTCAGTACGCACTGCGGAAGGAAACTTCTGGCAGGACCAGGTCATGAGATCGGAAGAGCACACGTCTGAACTCCAGTCA
DNA 2: TGACTGGAGTTCAGACGTGTGCTCTTCCGATCTCATGACCTGGTCCTGCCAGAAGTTTCCTTCCGCAGTGCGTACTGAGCACTAGATAGC
RNA: AAUUUCUACUCUUGUAGAUAGGAAACUUCUGGCAGGACC
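Also: relative affinity from the bound to unbound sequence frequency ratio in Spec-seq.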

The binders below were run against dAsCas12a S542R (Acidaminococcus sp., UniProt U2UMQ6 1-1307, S542R;D908A;E993A;D1235A) (assay: Spec-seq (native PAGE EMSA with sequencing of bound and unbound); 25 mM Tris-HCl pH 7.4, 150 mM KCl, 5 mM MgCl2, 10% glycerol, 1 mM DTT, 40 ng/uL salmon sperm DNA; 400 nM Cas12a, 480 nM crRNA, 50 nM library, 37 C 1 h; native PAGE at room temperature; high values mean tight binding). Settings: protein: recombinant.
B1 was tested, and the binding signal was -8.29 lnKA. B2 showed a binding signal of -8.71 lnKA. Work on B3 yielded a binding signal of -8.62 lnKA. In the case of B4, the binding signal is reported as -6.92 lnKA. Work on B5 yielded a binding signal of -8.52 lnKA. For B6, the binding signal was -8.51 lnKA. In the case of B7, the binding signal is reported as -8.46 lnKA. Binder B8 has a binding signal of -8.27 lnKA. With B9 the binding signal was -8.76 lnKA.

The binders below were run against d-enCas12a (Acidaminococcus sp., UniProt U2UMQ6 1-1307, E174R;S542R;K548R;D908A;E993A;D1235A) in the same assay as above. Settings: protein: recombinant.
For B1, the binding signal was -3.31 lnKA. B2 showed a binding signal of -5.32 lnKA. Binder B3 has a binding signal of -5.84 lnKA. With B4 the binding signal was -3.29 lnKA. B5 gave a binding signal of -4.5 lnKA. B6 showed a binding signal of -5.63 lnKA. B7 gave a binding signal of -5.9 lnKA. In the case of B8, the binding signal is reported as -4.66 lnKA. Binder B9 has a binding signal of -5.73 lnKA.

What follows are binders tested against d-enCas12a-Ultra (Acidaminococcus sp., UniProt U2UMQ6 1-1307, E174R;S542R;K548R;M537R;F870L;D908A;E993A;D1235A) in the same assay as above. Settings: protein: recombinant.
B1 showed a binding signal of -0.79 lnKA. Work on B2 yielded a binding signal of -2.48 lnKA. With B3 the binding signal was -3.41 lnKA. In the case of B4, the binding signal is reported as -0.685 lnKA. B5 was tested, and the binding signal was -1.29 lnKA. B6 gave a binding signal of -3.15 lnKA. B7 gave a binding signal of -3.29 lnKA. B8 gave a binding signal of -1.69 lnKA. In the case of B9, the binding signal is reported as -3.26 lnKA.
